In the supplement of paper PMC9492666:
Where a name gives a salt, the structure may show the parent alone.

Assays:
HCC1937 = assay: relative cell viability, compound alone, vs DMSO (fraction of DMSO control); higher = less growth inhibition; conditions: 72 h
MDA-MB-231 = assay: as above; conditions: 72 h
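Also: viability read out with the CCK-8 kit in 96-well plates, screening a set of 303 compounds acting on lipid metabolism targets.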

Compound	relative cell viability (HCC1937)	relative cell viability (MDA-MB-231)
Cc1c(C(=O)NN2CCOCC2)nn(-c2ccc(Cl)cc2Cl)c1-c1ccc(I)cc1	0.645	0.817
CN(CCOc1ccc(CC2SC(=O)NC2=O)cc1)c1ccccn1 (centres undefined) [Rosiglitazone HCl]	0.781	0.947
O=C(O)CC[C@H](O)C(=O)O [L-2-Hydroxyglutaric acid disodium]	1.04	1
C=CC[S+]([O-])C[C@H](N)C(=O)O (some centres undefined) [Alliin]	1	1.04
O=C(Nc1cnccc1Cl)N1CCN(Cc2ccc3c(c2)OC(F)(F)O3)CC1	0.747	0.771
COc1cc(N2CCN(C)CC2)ccc1Nc1ncc2c(n1)N(C)c1ccccc1C(=O)N2	0.666	0.655
O=C1/C(=C/c2cccs2)CC/C1=C\c1cccs1	0.766	0.84
CN1c2ccccc2C(=O)Nc2cnc(Nc3ccc(N4CCC(O)CC4)cc3)nc21	0.384	0.55
Cc1cccc(Nc2cc(Cl)nc(SCC(=O)O)n2)c1C [Pirinixic Acid]	0.824	0.88
O=C(Nc1ccc(C(O)(C(F)(F)F)C(F)(F)F)cc1)c1ccc(C(F)(F)F)cc1	0.54	0.631
O=C(O)CCCc1cc2cc(Cl)ccc2n1S(=O)(=O)c1ccc2ncsc2c1 [Lanifibranor]	0.754	1.07
CC1=C[C@]2(O)O[C@@]3(CC2=C(C)C)[C@@H](C)CC[C@@H]13 [Curcumenol]	0.868	0.863
Nc1ncnc2c1ncn2C1OC(COP(=O)(O)O)C(O)C1O (centres undefined) [Adenosine 5'-monophosphate monohydrate]	1.09	1.03
O=C(CCCCc1ccc2c(c1)OCO2)N1CCCCC1	0.608	0.838
Nc1cccc(S(=O)(=O)N2CCCN(S(=O)(=O)c3ccc4c(c3)OCCO4)CC2)c1	0.881	1.01
CCC1C(O)C2C3CCC(C(C)CCO)C3(C)CCC2C2(C)CCC(O)CC12 (centres undefined)	0.848	0.916
Fc1ccc(-c2c3cccc(C(F)(F)F)c3nn2Cc2ccc(F)cc2Cl)cc1	1.11	0.816
CCCC[S+]([O-])c1sc2nc(-c3cccs3)cc(-c3ccccc3)c2c1N (centres undefined)	0.85	0.806
O=C(O)c1cccnc1Nc1cccc(C(F)(F)F)c1 [Niflumic acid]	1.09	0.89

Compound	relative cell viability (HCC1937)	relative cell viability (MDA-MB-231)
O=C(Nc1ccc(C(O)(C(F)(F)F)C(F)(F)F)cc1)c1ccccc1Cl	1.05	1.01
COc1ccc2c(=O)c(-c3ccccc3)coc2c1 [7-Methoxyisoflavone]	0.594	0.859
CN1CCN(c2ccc(/C=C(\C#N)c3ccccc3Br)cc2)CC1 [DG172 (dihydrochloride)]	0.933	0.965
O=P(O)(O)OC(CO)CO [β-Glycerol phosphate disodium salt pentahydrate]	0.636	0.874
CCOC(=O)N1c2ccc(C(F)(F)F)cc2[C@@H](N(Cc2cc(C(F)(F)F)cc(C(F)(F)F)c2)C(=O)OC)C[C@H]1CC [Torcetrapib]	0.745	0.781
Cc1cc(SCc2sc(-c3ccc(C(F)(F)F)cc3)nc2C)ccc1OCC(=O)O	0.916	0.857
CC[C@H](C)C(=O)O[C@H]1CCC=C2C=C[C@H](C)[C@H](CC[C@@H]3C[C@@H](O)CC(=O)O3)[C@H]21 [Mevastatin]	0.819	0.548
C/C=C(\CC[C@@H](C)[C@H]1CC[C@H]2[C@@H]3CC=C4C[C@@H](O)CC[C@]4(C)[C@H]3CC[C@]12C)C(C)C [Fucosterol]	1	0.968
O=C(O)c1cc(F)c2nc(N3[C@@H]4CC[C@H]3C[C@@H](OCc3c(-c5ccccc5OC(F)(F)F)noc3C3CC3)C4)sc2c1 [Tropifexor]	1.05	0.971
CCCCCCCCCCCC1=C(O)C(=O)C=C(O)C1=O [Embelin]	1.08	0.983
CC(C)c1c(C(=O)Nc2ccccc2)c(-c2ccccc2)c(-c2ccc(F)cc2)n1CC[C@@H](O)C[C@@H](O)CC(=O)O [Atorvastatin Calcium]	0.657	0.569
O=C(c1ccc(-c2nc3ccc(F)cc3o2)cc1)N1CCN(C(=O)C2(O)CC2)CC1	0.831	0.918
CCN(CC)CCCC(C)Nc1c2ccc(Cl)cc2nc2ccc(OC)cc12 (centres undefined) [Quinacrine dihydrochloride]	0.212	0.306
CC1=C(/C=C/C(C)=C/C=C/C(C)=C/C=C/C=C(C)/C=C/C=C(C)/C=C/C2=C(C)C(=O)[C@@H](O)CC2(C)C)C(C)(C)C[C@H](O)C1=O [Astaxanthin]	1.01	1.13
CCC(C)(Oc1ccc(C2(c3ccc(OC(C)(CC)C(=O)O)cc3)CCCCC2)cc1)C(=O)O (centres undefined) [Clinofibrate]	0.901	0.846
Cc1ccc(CN(CC(O)COc2cccc3[nH]ccc23)C(C)(C)C)cc1 (centres undefined)	0.994	0.988
CS(=O)(=O)c1ccc(-c2nnc(/C=C/c3nnc(-c4ccc(C#N)cc4)o3)n2-c2ccccc2Cl)nc1	1.07	0.851
COc1ccc(/C=C/c2cc(O)cc(O[C@@H]3O[C@H](CO)[C@@H](O)[C@H](O)[C@H]3O)c2)cc1 [Deoxyrhapontin]	0.932	0.995
